Vaccinia Venus – vaccinia inhibition (Venus reporter); Vaccinia virus Venus reporter expression, fluorescence; Potency, µM (titrated, usually from 36.5 µM), inactives show top-dose activity change, negative = inhibition, most hits filed as inhibitors; hit rate 0.46% among 330,000; AID 720580; calls by dose curve; tested in A549 cells; note: potency is the fitted concentration of half-maximal effect; nearly all actives have a fitted effect of over 30% in size
HCMV inh – blocks human cytomegalovirus replication; HFF cells, HCMV-luciferase reporter, 72 h; active compounds read low; activity change, negative = inhibition, % at 57.5 µM; hit rate 4.5% among 410,000; in the data active = activity change below about -60%; inconclusive = no clear call, values can overlap the other calls; inactive = above about -39%
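Cell-based, HFFs, 1000 cells/well, 16 h 37C; cpds in DMSO + HCMV-luc, MOI 1 PFU/cell; 72 h 37C; OneGlo luminescence after 5 min RT; norm. to buffer vs Salinomycin 10uM.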
HCV inh – HCV inhibition. Huh7.5.1 HCVcc-Cre infection, luciferase reporter, 44 h. Potency, µM (series often up to 41.8 µM), for the others: at the top dose activity change, negative = inhibition, actives largely listed as inhibitors. hit rate 3.4% among 340,000; active = well fitted inhibition curve with a large enough effect; inconclusive = small, poorly fitted or top-dose-only effect, or another doubt; inactive = no such curve, though single readings can be large or run the other way; note: potency is the fitted concentration of half-maximal effect
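Cells (1,000/well) were plated 4 h before compound, then infected with HCVcc-Cre virus (~0.5 moi). After 44 h further culture, infection was read as luciferase luminescence following a 15 min substrate incubation at room temperature.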
Vaccinia mCherry – vaccinia inhibition (mCherry reporter); Vaccinia virus mCherry reporter infection, fluorescence; Potency, µM (highest dose often 36.5 µM), for inactives: top-dose activity change, negative = inhibition, actives largely listed as inhibitors; hit rate 0.63% among 310,000; AID 720579; calls by dose curve; tested in A549 cells; note: potency is the fitted concentration of half-maximal effect; nearly all actives have a fitted effect of over 35% in size
FMDV inh – antivirals against foot and mouth disease virus. FMDV antiviral cell-based qHTS. Potency, µM (titrated, usually from 57.9 µM), inactives show top-dose activity change, negative = inhibition, actives largely listed as inhibitors. hit rate 1.2% among 410,000; calls by dose curve; tested in HEK293T cells; note: read-out not given here; potency is the fitted concentration of half-maximal effect; nearly all actives have a fitted effect of over 45% in size
An asterisk follows results filed as active; i = inactive; ? = inconclusive; . = not tested or not shown; ! = not confirmed by another sample; [ ] = dose if it differs, or a comment. Compounds with a hit are over-represented: about 7.3% of the library has one in this group of screens. % is set by controls: 0 for no effect and ±100 for the full control effect.

SMILES	Vaccinia Venus	HCMV inh	HCV inh	Vaccinia mCherry	FMDV inh
COc1ccc(-c2nc(CN3CCC(C(=O)NCCCN4CCN(c5ccccc5F)CC4)CC3)c(C)o2)cc1OC	-6.2%[7.34 µM]	-104.0*	.	-6.8%[7.34 µM]	-33.9%
O=C(NCCc1ccccc1)c1ccc(CS(=O)(=O)c2ccc(Cl)cc2)o1	3.1%	-60.3*!	19.1%	-3.3%	-29.6%
COCCCNC(=O)[C@@H](C)N1Cc2ccc(-c3cccc(F)c3)nc2C1=O	.	-21.6	.	.	.
O=[N+]([O-])c1cccc(C=NNc2ccc3ccccc3n2)c1O	?	-96.8*	?	?	10µM*
Cc1ccc(-c2csc3ncnc(Nc4ccc(N5CCOCC5)cc4)c23)cc1	-21.5%	-89.5*	?	-11.2%	?
CCOC(=O)Cn1nnnc1C(CC)N(Cc1cccs1)Cc1cc2cc(C)ccc2[nH]c1=O (centres undefined)	26.4%	-4.8	-7.3%	.	-18.7%
COc1cc(NC(=O)CN2C(=O)CN(C)C(=O)c3ccccc32)cc(OC)c1OC	-4.7%	10.0	.	-3.8%	4.7%
CCc1ccc2[nH]c(=O)c(C3C(C#N)=C(N)Oc4c3ccc3cccnc43)cc2c1 (centres undefined)	.	-4.3	11.2µM*	.	-3.1%
O=C(/C=C/c1ccccc1)N[C@H]1CC[C@@]23CCCN2C(=O)CCC[C@H]3[C@H]1Cc1ccccc1	.	-6.1	.	.	.
CCNC(=O)/C(C#N)=C/c1c(N2CCOCC2)nc2ccccn2c1=O	-2.4%	-1.4	-3.5%	-10.1%	1.6%
CCOC(=O)C(=O)Nc1nc(-c2ccc3c(c2)CCN3C(=O)C2CC2)c(C)s1	-14.4%	5.2	3.4%	-13.8%	0.0%
Cc1cc(Nc2ccccc2)nc(N2CCOCC2)n1	?	56.8	10µM*	.	17.4%
CCOC(=O)/C(=C\c1ccc(OC(F)F)cc1)C1=Nn2c(nnc2-c2ccc(Cl)cc2)SC1	12.6µM*	.	?	?	12.6µM*
Cc1ccc(C(=O)NCC(=O)OCCOc2ccccc2Cl)cc1	-12.3%	13.7	2.0%	-7.5%	26.6%
O=Cc1cccc(C=O)c1	-18.1%	.	.	i	.
Cc1ccccc1NC(=O)c1ccc([N+](=O)[O-])o1	-20.1%	-13.3	?	-27.1%	-29.5%
Cc1ccc(S(=O)(=O)/N=C2\C=C(Nc3ccc(O)cc3)C(=O)c3ccccc32)cc1	2.24µM*	.	6.31µM*	5.01µM*	10µM*
O=C(Nc1ccc2oc(-c3ccccc3Cl)nc2c1)c1ncn[nH]1	-16.9%	125.5	2.4%	i	.
CC(=O)Nc1cccc(C(=O)/C=C/c2ccc(N(C)C)cc2)c1	31.3%	30.0	6.8%	?	26.2%
CCOc1ccc2oc(=O)cc(CN3CCN(C(=O)c4cccc(F)c4)CC3)c2c1	-4.7%	-29.5	.	-7.7%	-21.2%
O=C(Nc1ccc2nc(-c3ccco3)c(-c3ccco3)nc2c1)N1CCCCCC1	-1.1%	.	2.82µM*	i	-12.2%
COc1ccc(Cn2c(CCC(=O)Nc3cc(OC)c(OC)c(OC)c3)nc3cccnc32)cc1	-14.6%	-26.6	.	-11.1%	-7.5%
CC(=O)c1sc(NC(=O)c2ccco2)nc1-c1ccccc1	-16.8%	.	10.2%	?	69.6%
COc1ccc(S(=O)(=O)N(CC(=O)NCc2ccncc2)c2cc(C)cc(C)c2)cc1OC	0.7%	-20.2	13.6%	i	11.9%
O=C(NCc1nc2ccccc2[nH]1)C1=C[C@@H](c2csc3ccccc23)C[C@@H](OCc2ccc(CO)cc2)O1	?	-18.7	6.1%[8.37 µM]	i	-12.9%
SMILES	Vaccinia Venus	HCMV inh	HCV inh	Vaccinia mCherry	FMDV inh
CCN(CC)C(=O)Cn1cnc2sc(C(=O)N3CCN(Cc4ccc5c(c4)OCO5)CC3)c(C)c2c1=O	-3.4%	-97.1*	?	-6.7%	-25.2%
COc1ccc2[nH]c3c(N4CCC(O)(c5cccc(C(F)(F)F)c5)CC4)ncnc3c2c1	?	?	6.31µM*	i	28.2µM*
O=c1c2ccccc2c(-c2ccc(O)cc2)nn1-c1cccc(C(F)(F)F)c1	11.2µM*	?	?	?	39.8µM*
CCN(CC)C(=O)CC(c1ccc(N(C)C)cc1)c1c(O)cc(OC)cc1OC (centres undefined)	-1.1%	-20.9	-4.8%	i	-14.3%
Cc1ccc(-n2c3c(c(=O)[nH]c2=O)C(NC(=O)c2ccccc2F)(C(F)(F)F)C(=O)N3)cc1C (centres undefined)	7.0%	-5.1	.	6.9%	-30.3%
CCN1/C(=C\C=C2\C(=O)N(c3ccccc3)C(=S)N2C)Sc2ccccc21	2.3%	-63.6*	-15.8%	-10.2%	?
COc1ccccc1C1CCN(C(=O)c2ccccc2)CC1	.	63.8	-7.9%	.	-22.9%
